# Measurements from publication PMC5540273 (PLoS ONE, 2017).
# Key:
# Conditions in all cases: concentration: 1 μM, replicates: in singlicate; n = 1
# PHKG1 = test system: PHKG1
# PHKG2 = test system: PHKG2
# PIK3C2B = test system: PIK3C2B
# PIK3C2G = test system: PIK3C2G
# PIK3CA = test system: PIK3CA
# PIK3CB = test system: PIK3CB
# PIK3CD = test system: PIK3CD
# PIK3CG = test system: PIK3CG
# PIK4CB = test system: T1, PIK4CB
# T1 construct: gene PI4KB
# PIKFYVE = test system: PIKFYVE
# 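Also: KINOMEscan kinase panel screen.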
SMILES,%Inh (PHKG1),%Inh (PHKG2),%Inh (PIK3C2B),%Inh (PIK3C2G),%Inh (PIK3CA),%Inh (PIK3CB),%Inh (PIK3CD),%Inh (PIK3CG),%Inh (PIK4CB),%Inh (PIKFYVE)
Cc1csc(-c2nc(Nc3ccncc3)c3ccccc3n2)n1 [GW869640],14%,1%,37%,31%,13%,50%,26%,30%,57%,78%
Cn1ccc2ncnc(Oc3cccc(C(=O)Nc4ccccc4)c3)c21,0%,0%,0%,0%,0%,15%,27%,0%,2%,10%
Cc1ccc(NC(=O)Nc2cccc(Cl)c2)cc1-c1ccc(C(=O)Nc2ccncc2)cc1 [GSK1398468],0%,11%,0%,0%,8%,0%,0%,0%,0%,2%
Cc1cccc(-c2nc(Nc3ccc4[nH]ncc4c3)c3ccccc3n2)n1 [GW857175],0%,16%,8%,43%,0%,7%,18%,0%,23%,85%
CC(C)(C)c1ccc(C(=O)Nc2cn3cc(Cl)ccc3n2)cc1,0%,0%,0%,0%,0%,0%,0%,0%,0%,4%
CS(=O)(=O)c1ccc(-c2c(-c3ncn[nH]3)sc(N3CCOCC3)c2C#N)cc1,9%,7%,0%,14%,96.9%,97.3%,65%,57%,0%,40%
Fc1cc(Cl)ccc1Nc1ccnc2cc(I)ccc12 [GW551191],0%,0%,0%,0%,0%,0%,0%,0%,0%,0%
Clc1cc(Cl)cc(Nc2ccnc(Nc3cc(Cl)cc(Cl)c3)n2)c1 [GSK175726],0%,0%,6%,0%,5%,40%,38%,3%,0%,1%
COc1ccccc1CNC(=O)c1cc(C(=O)c2ccccc2C)c[nH]1 [GSK364507],1%,0%,0%,0%,0%,0%,0%,0%,16%,0%
COc1cc(Nc2nccc(N3CCC(NC(=O)Nc4cc(C)ccc4C)C3)n2)cc(OC)c1OC (centres unmarked) [GSK1379762],3%,0%,0%,0%,0%,0%,39%,0%,15%,0%
O=C(Nc1n[nH]c2nc(-c3nccs3)c(Br)cc12)C1CC1 [SB-742251],0%,0%,0%,0%,0%,0%,0%,0%,0%,14%
COc1cccc(-c2cc(-c3c[nH]nc3-c3ccccn3)ccn2)c1 [GW680338],2%,10%,7%,11%,4%,3%,0%,9%,0%,0%
CN(C)CCN(C)C(=O)c1cc(-c2ccncc2)c(-c2ccc(Cl)c(O)c2)o1.Cl.Cl [SB-710397],0%,0%,0%,0%,0%,18%,40%,0%,7%,47%
Cl.Oc1ccc(-c2nc(-c3ccccc3)[nH]c2-c2ccncc2)cc1 [SB-428218],49%,0%,0%,0%,0%,0%,0%,0%,0%,46%
Cc1cccc(-c2cc(Nc3ccncc3)c3ccccc3n2)n1 [GSK223675],0%,1%,4%,0%,7%,0%,0%,7%,21%,23%
Cc1c(O)cccc1Nc1ccnc2ccc(C(F)(F)F)cc12.Cl [GW466413],3%,0%,18%,48%,0%,0%,25%,0%,3%,11%
COc1ccc(C2=C(Nc3cccc(C(=O)O)c3)C(=O)NC2=O)cc1 [SB-390765],0%,0%,23%,21%,0%,40%,16%,27%,22%,0%
